# From PubChem BioAssay
# This is one part of a sample in which hits are shown more often than they occur.
# TcdB GH inh – TcdB glycohydrolase inhibitors, primary screen, biochemical, single point, plate reader. Toxin B (Clostridioides difficile), P18177. 350,000 tested, 0.24% active. TcdB glycohydrolase enzymatic assay. inhibition, % at 9.99 µM. AID 652162, 2013; in the data active = inhibition above about 10%
# BoNT F protease – BoNT/F light chain protease inhibitors, primary screen, biochemical, flow cytometry, MLPCN library | AID 588497, 2011 | Multiplex microsphere protease cleavage assay | inhibition, % at 10 µM | 360,000 tested, 0.22% active | Botulinum neurotoxin type F light chain protease (Clostridium botulinum); in the data active = inhibition above about 35%, passing the limit was not always enough; inconclusive = no clear call, values can overlap the other calls
# BoNT-A LC inh2 – BoNT/A light chain protease inhibitors, primary screen, biochemical, flow cytometry, MLPCN library. Botulinum neurotoxin type A light chain protease (Clostridium botulinum A str. ATCC 3502). multiplex microsphere protease substrate cleavage. inhibition, % at 10 µM. 360,000 tested, 0.17% active. AID 588499, 2011; in the data active = inhibition above about 30%; inconclusive = no clear call, values can overlap the other calls
# Anthrax LF prot – Bacillus anthracis LF protease inhibitors, primary screen, biochemical, multiplex microsphere, MLPCN library. Lethal factor (Bacillus anthracis), P15917. multiplex microsphere protease cleavage assay. inhibition, % at 10 µM. 360,000 tested, 0.12% active; in the data active = inhibition above about 30%; inconclusive = no clear call, values can overlap the other calls
# Bead autofluor – counter-screen for toxin protease inhibitors: compound fluorescence | compound autofluorescence counterscreen, microsphere flow cytometry; stronger effect = higher value | fluorescence intensity (concentration not given with the values) | AID 624483 | 360,000 tested, 3.1% active; in the data active = fluorescence intensity above about 16000; inconclusive = no clear call, values can overlap the other calls
# BoNT-A LC CP1 – BoNT/A light chain protease inhibitors, confirmation, biochemical, flow cytometry, cherry pick 1; 720 tested, 3% active; shares compounds with BoNT F protease; inhibition, % at 10 µM; multiplex microsphere protease assay; in the data active = inhibition above about 32%
# BoNT-F LC CP1 – BoNT/F light chain protease inhibitors, confirmation, biochemical, flow cytometry, cherry pick 1; AID 602140, 2011; shares compounds with BoNT F protease; multiplex microsphere protease cleavage assay; inhibition, % at 10 µM; 720 tested, under 10 active
# Anthrax LF CP1 – Bacillus anthracis LF protease inhibitors, confirmation, biochemical, multiplex microsphere, cherry pick 1 | inhibition, % at 10 µM | shares compounds with BoNT F protease | 720 tested, under 10 active | multiplex microsphere protease cleavage assay
# Hits are given with their value; i = inactive; ? = inconclusive; nt = no result given. Unless noted, the rule behind the calls is not given here.
SMILES,TcdB GH inh,BoNT F protease,BoNT-A LC inh2,Anthrax LF prot,Bead autofluor,BoNT-A LC CP1,BoNT-F LC CP1,Anthrax LF CP1
CC(=O)Nc1ccc(NC(=O)CN2CCN(c3cccc(C(F)(F)F)c3)CC2)cc1,nt,i,i,i,i,nt,nt,nt
COc1cnc(-c2ccccn2)nc1Sc1ccc(C)cc1,i,i,i,i,i,nt,nt,nt
O=C(NCc1ccccc1F)[C@H]1[C@H](CO)[C@H]2Cn3c(cccc3=O)[C@H]2N1CC1CCCC1,i,nt,nt,nt,nt,nt,nt,nt
O=C1c2ccccc2C(=O)N1C1CCCCC1,i,?,i,50,i,i,i,i
O=C(COC(=O)CCC(=O)c1ccc(F)cc1)NCc1ccco1,i,i,i,i,i,nt,nt,nt
CCOC(=O)c1cc(C(=O)c2cccs2)n2ccc(C(C)=O)cc12,nt,i,35,i,i,i,i,i
Cc1ccc(C(CC(=O)N2CCCCC2)c2ccccc2)c(O)c1C (stereo unspecified),i,128,i,69,i,i,i,i
COc1ccc(N=c2oc3cc(O)ccc3cc2C(=O)NCC2CCCO2)c(OC)c1 (stereo unspecified),nt,i,i,?,?,nt,nt,nt
Cc1cc2cc(CNC(=O)c3cccc([N+](=O)[O-])c3)ccc2n1C,i,i,i,i,i,nt,nt,nt
CCOc1ccc2nc3sc(C(=O)N4CCOCC4)c(N)c3cc2c1,i,i,i,i,i,i,i,i
C[C@@H]1CN([C@H](C)CO)C(=O)c2cccc(NC(=O)C3CCOCC3)c2O[C@@H]1CN(C)CC1CCCCC1,i,nt,nt,nt,nt,nt,nt,nt
C[C@H](CO)N1C[C@H](C)[C@@H](CN(C)Cc2ccccc2F)Oc2cc(C3=CCCCC3)ccc2S1(=O)=O,i,nt,nt,nt,nt,nt,nt,nt
COc1ccc(NC(=O)N(C)C[C@@H]2OCCCC[C@H](C)Oc3ccc(NS(=O)(=O)c4c(C)noc4C)cc3C(=O)N([C@@H](C)CO)C[C@H]2C)cc1,i,nt,nt,nt,nt,nt,nt,nt
C[C@H]1CN([C@@H](C)CO)S(=O)(=O)c2ccc(C#Cc3ccccc3)cc2O[C@H]1CN(C)C(=O)Cc1ccccn1,i,nt,nt,nt,nt,nt,nt,nt
CCN(CC)CCNC(=O)c1ccc(NC(=O)Cc2ccsc2)cc1,i,i,i,i,i,nt,nt,nt
Cc1ccc(C(=O)Nc2ccccc2C(=O)O)cc1S(=O)(=O)Nc1ccc(Br)cc1,i,nt,nt,nt,nt,i,i,i
Cc1sc2ncnc(N/N=C/c3cccc(O)c3)c2c1C,nt,i,i,i,i,nt,nt,nt
O=C1CCCC2=C1C(c1ccc(O)c(O)c1)Nc1ccc3ncccc3c12 (stereo unspecified),i,i,i,i,i,nt,nt,nt
CCOC(=O)c1sc(NC(=O)C2CC2)nc1C,i,i,i,i,i,nt,nt,nt
NCc1cccc(-n2cccn2)c1,nt,i,?,i,21167,nt,nt,nt
Cc1ccc(C)c2nc3sc(C(=O)N4CCOCC4)c(N)c3cc12,i,i,i,i,i,i,i,i
CCCCCn1c(N)c(-c2nc3ccccc3s2)c2c([N+](=O)[O-])nn(CC)c(=O)c21,nt,i,i,i,17846,nt,nt,nt
Cc1cccc(NC(=S)NNC(=O)c2ccco2)c1,nt,i,i,i,i,nt,nt,nt
CC(C)(C)c1ccc(S(=O)(=O)NCc2ccc(C(=O)NCC3CCCO3)cc2)cc1 (stereo unspecified),i,i,i,i,i,nt,nt,nt
O=C(CSc1nnc2ccc(-c3ccccc3)nn12)NCC1CCCO1 (stereo unspecified),i,i,i,i,i,nt,nt,nt
SMILES,TcdB GH inh,BoNT F protease,BoNT-A LC inh2,Anthrax LF prot,Bead autofluor,BoNT-A LC CP1,BoNT-F LC CP1,Anthrax LF CP1
CNC[C@H]1Oc2ccc(NC(=O)Cc3cn(C)c4ccccc34)cc2C(=O)N([C@@H](C)CO)C[C@H]1C,i,nt,nt,nt,nt,nt,nt,nt
COC(=O)Cc1ccc(NC(=S)N2CCN(c3ccccn3)CC2)cc1,i,i,178,64,i,i,i,i
Cc1cc2cc(CNC(=O)CCC(=O)O)ccc2n1C,i,i,i,i,i,i,i,i
C[C@H](CO)N1C[C@H](C)[C@@H](CN(C)C(=O)Nc2ccc(F)cc2)Oc2ccc(NC(=O)Cc3cn(C)c4ccccc34)cc2C1=O,i,nt,nt,nt,nt,nt,nt,nt
O=C(NC1CCCCCC1)C1CCCN(c2ncccn2)C1 (stereo unspecified),i,i,79,i,i,i,i,i
C=CCOc1nc2c(c(=O)n(C)c(=O)n2C)n1Cc1ccc(Cl)cc1,nt,i,i,i,i,nt,nt,nt
Cc1cc2cc(CNC(=O)Cc3ccc([N+](=O)[O-])cc3)ccc2[nH]1,i,i,58,i,i,i,i,i
COc1cc(NC(=O)CCc2nc(-c3cccs3)no2)cc(OC)c1OC,nt,42,i,i,i,i,i,i
COc1ccc(CC2(CO)CCN(S(=O)(=O)c3sccc3C)CC2)cc1,i,38,i,i,i,i,i,i
C[C@@H]1CN([C@H](C)CO)C(=O)c2cc(C#CC3CC3)cnc2O[C@@H]1CN(C)C(=O)c1ccccc1,i,nt,nt,nt,nt,nt,nt,nt
CCN(CC)c1ccc(/C=N/Nc2cccc(C)c2)c(O)c1,nt,i,i,i,i,nt,nt,nt
COc1ccccc1OCCNC(=O)Nc1cc(F)c(F)cc1Cl,i,?,i,31,i,i,i,i
COc1ccc(-n2ncc3c(=O)n(CC(C)=O)cnc32)cc1,i,?,61,i,i,i,i,i
Cc1nc(CC(=O)N2CCN(c3cccc(C)c3C)CC2)cs1,nt,i,i,i,20386,nt,nt,nt
CCCc1cc(C(=O)Cc2ccc(C(=O)OCC)o2)c(O)cc1O,nt,i,i,i,i,nt,nt,nt
O=C([C@H]1[C@H](CO)[C@H]2Cn3c(ccc(-c4cccc(F)c4)c3=O)[C@H]2N1Cc1cocn1)N1CCCCC1,i,nt,nt,nt,nt,nt,nt,nt
COc1ccccc1NS(=O)(=O)c1ccc2[nH]c(=O)[nH]c2c1,i,36,i,i,i,i,i,i
Cc1ccc(NC(=O)Cc2ccc(Cl)cc2)nc1,i,?,i,47,?,i,i,i
Clc1ccccc1-c1nnc2n1CCCCC2,i,i,i,37,i,i,i,i
CCCC(=O)NCc1ccc2c(c1)cc(C)n2C,nt,i,i,i,i,i,i,i
COc1cccc(-c2ccc(C3[C@@H]4CN(C(=O)C5CC5)C[C@H]3N4)cc2)c1 (stereo partly specified),i,nt,nt,nt,nt,nt,nt,nt
C[C@@H]1CN([C@@H](C)CO)C(=O)c2cc(NS(=O)(=O)c3ccc(Cl)cc3)ccc2O[C@@H]1CN(C)Cc1ccc(-c2ccccc2)cc1,i,nt,nt,nt,nt,nt,nt,nt
CCOC(=O)c1cc(C(C)=O)n2ccccc12,nt,i,i,i,i,nt,nt,nt
COCC(=O)N1[C@H](C#N)[C@@H](c2ccccc2C2=CCCCC2)[C@H]1CO,i,nt,nt,nt,nt,nt,nt,nt
OC1CN=C2CCCc3c2n(c2ccc(Cl)cc32)C1 (stereo unspecified),nt,i,54,42,i,i,i,i
